Measured values: ChEMBL document CHEMBL5606460, “ASAP - DENV-2 NS2B-NS3 protease fluorescence single point” (2024)
About 110 (5.5%) of roughly 2,000 compounds showed an effect of 50% or more. The list comes from a sample in which strong results are over-represented; it also holds similar structures and randomly drawn compounds.

Target: Genome polyprotein (dengue virus type 2) (UniProt P29990)
[1] = Thailand/16681/1984, Concentration 25.0 uM, Number of replicates 1.0

Q: How did the inhibition (Thailand/16681/1984, Concentration 49.5 uM, Number of replicates 2.0, Standard deviation 1.3250088302691205 %) turn out when `Cn1cc(CNC(=O)c2ccccc2[C@@H]2CCCCN2)cn1` was run?
A: The inhibition was -2.36%.

Q: And the inhibition (Thailand/16681/1984, Concentration 99.01 uM, Number of replicates 2.0, Standard deviation 0.6184423716804828 %)?
A: The inhibition was -1.37%.

Q: What about the inhibition (Thailand/16681/1984, Concentration 198.0 uM, Number of replicates 2.0, Standard deviation 0.12536703369097324 %) of the same compound?
A: The inhibition was -0.243%.

Q: For `Cc1cn(-c2cc(NC(=O)C3CCN(c4ccc(C=O)cc4)CC3)cc(C(F)(F)F)c2)cn1`, which inhibition [1] is on record?
A: The inhibition was 12.1%.

Q: `O=Cc1ccc(N2CCC(C(=O)N3CCC(c4nc5ccccc5s4)CC3)CC2)cc1` was tested. Which inhibition [1] did it give?
A: Its inhibition is 14.3%.

Q: With `Cn1cc(CNC(=O)c2ccccc2CN)cn1` as the compound, how does the inhibition (Thailand/16681/1984, Concentration 49.5 uM, Number of replicates 2.0, Standard deviation 4.704758964680012 %) read?
A: Its inhibition is -1.53%.

Q: And the inhibition (Thailand/16681/1984, Concentration 99.01 uM, Number of replicates 2.0, Standard deviation 3.3738585950449482 %)?
A: The inhibition was -6.84%.

Q: What about the inhibition (Thailand/16681/1984, Concentration 198.0 uM, Number of replicates 2.0, Standard deviation 1.4794083306984744 %) of the same compound?
A: The inhibition was -5.39%.

Q: What does the source list for `c1cnc2c(CN3CCC(c4c[nH]c5cccnc45)CC3)c[nH]c2c1`?
A: inhibition (Thailand/16681/1984, Concentration 49.5 uM, Number of replicates 2.0, Standard deviation 2.401783006640112 %): -4.14%; inhibition (Thailand/16681/1984, Concentration 99.01 uM, Number of replicates 2.0, Standard deviation 2.691377880268528 %): -3.47%; inhibition (Thailand/16681/1984, Concentration 198.0 uM, Number of replicates 2.0, Standard deviation 2.989922552884535 %): -1.51%

Q: For `O=Cc1ccc(N2CCC(C(=O)N[C@@H](Cc3ccccc3)c3ccccc3)CC2)cc1`, which inhibition [1] is on record?
A: Its inhibition is 4.84%.

Q: How did the inhibition [1] turn out when `O=Cc1ccc(N2CCC(C(=O)NC[C@H]3COc4ccccc4O3)CC2)cc1` was run?
A: The inhibition was 15.5%.

Q: Which inhibition [1] does the source give for `C#CCN(Cc1ccccc1Cl)C(=O)C1CCN(c2ccc(C=O)cc2)CC1` here?
A: The inhibition was 14.7%.

Q: How did the inhibition (Thailand/16681/1984, Concentration 49.5 uM, Number of replicates 2.0, Standard deviation 0.5855266102241418 %) turn out when `CNC(=O)c1nc(Cl)ccc1NS(=O)(=O)c1ccc(Oc2ccccc2Cl)cc1` was run?
A: The inhibition was 6.34%.

Q: And the inhibition (Thailand/16681/1984, Concentration 99.01 uM, Number of replicates 2.0, Standard deviation 0.14494638377684543 %)?
A: Its inhibition is 6.62%.

Q: And the inhibition (Thailand/16681/1984, Concentration 198.0 uM, Number of replicates 2.0, Standard deviation 0.056926230997118174 %)?
A: Its inhibition is 4.4%.

Q: Which results are given for `CNC(=O)c1cc(C#N)ccc1NS(=O)(=O)c1ccc(Oc2ccccc2Cl)cc1`?
A: inhibition (Thailand/16681/1984, Concentration 49.5 uM, Number of replicates 2.0, Standard deviation 0.4271842721165937 %): 49.4%; inhibition (Thailand/16681/1984, Concentration 99.01 uM, Number of replicates 2.0, Standard deviation 0.14972718509713318 %): 88.8%; inhibition (Thailand/16681/1984, Concentration 198.0 uM, Number of replicates 2.0, Standard deviation 0.1152868035427591 %): 94%

Q: For `CNC(=O)c1cc(Cl)ccc1NS(=O)(=O)c1ccc(C(=O)N2CCOCC2)cc1`, which inhibition (Thailand/16681/1984, Concentration 49.5 uM, Number of replicates 2.0, Standard deviation 0.9242131636205312 %) is on record?
A: The inhibition was 0.016%.

Q: What about the inhibition (Thailand/16681/1984, Concentration 99.01 uM, Number of replicates 2.0, Standard deviation 0.5448647637736805 %) of the same compound?
A: Its inhibition is 0.743%.

Q: What about the inhibition (Thailand/16681/1984, Concentration 198.0 uM, Number of replicates 2.0, Standard deviation 0.08706358790592401 %) of the same compound?
A: The inhibition was 3.74%.

Q: With `CNC(=O)c1cncnc1NS(=O)(=O)c1ccc(Oc2ccccc2Cl)cc1` as the compound, how does the inhibition (Thailand/16681/1984, Concentration 49.5 uM, Number of replicates 2.0, Standard deviation 1.0127526920144583 %) read?
A: The inhibition was 5.46%.

Q: And the inhibition (Thailand/16681/1984, Concentration 99.01 uM, Number of replicates 2.0, Standard deviation 1.3865274661736828 %)?
A: The inhibition was 5.75%.

Q: And the inhibition (Thailand/16681/1984, Concentration 198.0 uM, Number of replicates 2.0, Standard deviation 1.0625889801550739 %)?
A: Its inhibition is 3.56%.

Q: How did the inhibition (Thailand/16681/1984, Concentration 49.5 uM, Number of replicates 2.0, Standard deviation 1.11087224122176 %) turn out when `C[C@H]1COCCN1C(=O)c1cc(Cl)ccc1NS(=O)(=O)c1ccc(Oc2ccccc2Cl)cc1` was run?
A: The inhibition was 42.6%.

Q: What about the inhibition (Thailand/16681/1984, Concentration 99.01 uM, Number of replicates 2.0, Standard deviation 0.41977451897359047 %) of the same compound?
A: Its inhibition is 79.8%.

Q: What about the inhibition (Thailand/16681/1984, Concentration 198.0 uM, Number of replicates 2.0, Standard deviation 0.050716482924917095 %) of the same compound?
A: Its inhibition is 92.9%.

Q: Which results are given for `CCc1ccc(NS(=O)(=O)c2ccc(Oc3ccccc3Cl)cc2)c(C(=O)NC)c1`?
A: inhibition (Thailand/16681/1984, Concentration 49.5 uM, Number of replicates 2.0, Standard deviation 2.280534278494396 %): 20.1%; inhibition (Thailand/16681/1984, Concentration 99.01 uM, Number of replicates 2.0, Standard deviation 1.9533776277108892 %): 35.5%; inhibition (Thailand/16681/1984, Concentration 198.0 uM, Number of replicates 2.0, Standard deviation 2.0141203401343657 %): 57.1%

Q: Which inhibition (Thailand/16681/1984, Concentration 49.5 uM, Number of replicates 2.0, Standard deviation 0.003826975991637689 %) does the source give for `CNC(=O)c1cc(Cl)ncc1NS(=O)(=O)c1ccc(Oc2ccccc2Cl)cc1` here?
A: Its inhibition is -0.629%.

Q: What about the inhibition (Thailand/16681/1984, Concentration 99.01 uM, Number of replicates 2.0, Standard deviation 0.08610681229787821 %) of the same compound?
A: Its inhibition is -0.288%.

Q: What about the inhibition (Thailand/16681/1984, Concentration 198.0 uM, Number of replicates 2.0, Standard deviation 0.5032468582115982 %) of the same compound?
A: Its inhibition is 12.6%.

Q: With `CNC(=O)c1cc(Br)cnc1NS(=O)(=O)c1ccc(Oc2ccccc2Cl)cc1` as the compound, how does the inhibition (Thailand/16681/1984, Concentration 49.5 uM, Number of replicates 2.0, Standard deviation 0.1523274770628613 %) read?
A: Its inhibition is 20.5%.

Q: And the inhibition (Thailand/16681/1984, Concentration 99.01 uM, Number of replicates 2.0, Standard deviation 0.08785965758059779 %)?
A: The inhibition was 73.9%.

Q: What about the inhibition (Thailand/16681/1984, Concentration 198.0 uM, Number of replicates 2.0, Standard deviation 0.12988512316778045 %) of the same compound?
A: Its inhibition is 87.2%.

Q: Which inhibition (Thailand/16681/1984, Concentration 49.95 uM, Number of replicates 2.0, Standard deviation 2.1720644748171827 %) does the source give for `Cc1cc(CO)c2cccc(NC(=O)CN3CCOCC3)c2n1` here?
A: The inhibition was 8.27%.

Q: And the inhibition (Thailand/16681/1984, Concentration 99.9 uM, Number of replicates 2.0, Standard deviation 1.8504772771832996 %)?
A: Its inhibition is 15.1%.

Q: For `CS(=O)(=O)N1CCC(C(=O)Nc2nc3c(F)cccc3s2)CC1`, which inhibition (Thailand/16681/1984, Concentration 49.5 uM, Number of replicates 2.0, Standard deviation 0.96531236791799 %) is on record?
A: The inhibition was 0.796%.

Q: And the inhibition (Thailand/16681/1984, Concentration 99.01 uM, Number of replicates 2.0, Standard deviation 0.9471689504241718 %)?
A: The inhibition was 0.997%.

Q: What about the inhibition (Thailand/16681/1984, Concentration 198.0 uM, Number of replicates 2.0, Standard deviation 0.2746253667085591 %) of the same compound?
A: Its inhibition is 0.83%.

Q: How did the inhibition (Thailand/16681/1984, Concentration 49.5 uM, Number of replicates 2.0, Standard deviation 1.9221944810499825 %) turn out when `NCc1cccc(NC(=O)[C@H]2CCN(C(=O)OCc3ccccc3)C2)c1` was run?
A: The inhibition was -1.99%.

Q: And the inhibition (Thailand/16681/1984, Concentration 99.01 uM, Number of replicates 2.0, Standard deviation 1.6664051520702452 %)?
A: The inhibition was -1.6%.

Q: And the inhibition (Thailand/16681/1984, Concentration 198.0 uM, Number of replicates 2.0, Standard deviation 2.955416090340052 %)?
A: Its inhibition is -1.98%.
